94 molecules from PubChem BioAssay AID463173 (ICCB-Longwood Screening Facility, Harvard Medical School, 2010) can be followed below.

The campaign covered roughly 52,000 compounds. About 1,700 (3.3%) were called active. This excerpt belongs to a sample that is enriched for actives. Unmarked numbers belong to inactive results. Cut-off read from the data, not from the text of the source: active = survival mostly below about 52% (no sharp cut-off); inactive = mostly above about 56%.

This assay deals with Wild type. Nature of the assay: S. aureus survival, RN4220 and DeltatarO strains – OD600, teichoic acid synthesis inhibitors, primary screen (AID 463173). The note with it: S. aureus RN4220 wild type/DeltatarO growth, OD600, 18 h, active compounds read low, screened at 18.75 µg/mL (by protocol).
For the molecule `O=C(Nc1cc(-c2nc3ccccc3o2)ccc1Cl)c1ccc(Br)o1`, the survival is 65%.

Regarding `CCCSc1nc2sc3c(c2c(=O)n1-c1ccc(C)c(Cl)c1)CCN(C(C)=O)C3`, the survival was 87%.

Take `O=C(Nc1ccccc1C(=O)OCc1cc(=O)n2ccsc2n1)c1ccccc1Cl`: the survival was 75%.

As for `Cc1ccc(OCC(=O)Nc2nnc(SCc3cc(=O)n4cc(C)ccc4n3)s2)cc1`, the survival is 1% (active).

On to `CC1CCCN(c2csc3ccccc3c2=O)C1` (centres undefined), for which the survival was 97%.

Regarding `CCCC(=O)N(c1ccc2oc3c(c2c1)CCCC3)S(=O)(=O)c1cc(C)ccc1C`, the survival was 61%.

In the case of `CC1CCCC(C)N1C(=O)c1ccccc1N` (centres undefined), the survival is 108%.

As to `COc1ccccc1OC(C)C(=O)NCC1(N2CCOCC2)CCCCC1` (centres undefined), the survival is 87%.

`Cc1ccc(C)c(Cn2c3ccccc3c3cnn(CC(=O)NCCC4=CCCCC4)c(=O)c32)c1`: the survival is 82%.

With `CCn1ccc2c(OCC(=O)Nc3ccccc3C(F)(F)F)cccc2c1=O`, the survival is 80%.

On to `COc1ccc(C(=O)NCCN=C2NS(=O)(=O)c3ccccc32)cc1`, for which the survival was 108%.

With `CCCN(C(=O)c1cc2c(s1)-c1ccccc1OC2)c1ccc(C(C)C)cc1`, the survival is 5% (active).

With `Cc1ccc(Cl)cc1N1CCN(C(=O)CCCn2c(=O)[nH]c3ccc(Br)cc3c2=O)CC1`, the survival was 21%.

Turning to `O=C(c1ccc2c(Cl)c3c(nc2c1)CCCC3)N1CCN(c2ccc(Cl)cc2)CC1`, the survival is 90%.

Regarding `CCOC(=O)c1cnc2ccc(C(=O)OC)cc2c1Nc1ccc(OCc2ccccc2Cl)cc1`, the survival is 129%.

Turning to `CCOc1ccccc1C(=O)Nc1c(NC)c2ccccc2oc1=O`, the survival was 76%.

As to `Fc1ccc(NCc2nc3ccccc3n2CCOc2ccccc2Cl)cc1`, the survival was 95%.

As for `CCc1ccc(O)c(C(=O)c2cnc3cc(-c4ccc(C)cc4)nn3c2)c1`, the survival was 66%.

For the molecule `Cc1cccc(-c2noc(CN(C(=O)c3ccc(C)c(C)c3)C(C)C)n2)c1`, the survival was 0% (active).

In the case of `CN(Cc1ccccc1)S(=O)(=O)c1ccc(F)c(C(=O)Nc2ccccc2C(F)(F)F)c1`, the survival was -6% (active).

With `COc1cccc(-c2cc(C(F)(F)F)nc(NCc3ccc(F)cc3)n2)c1`, the survival is 0% (active).

As for `Cc1c(Cl)cccc1NC(=O)c1ccc2c(c1)nnn2C1CCCC1`, the survival is 120%.

In the case of `Cc1cc2nnc(SCc3ccc(F)cc3)n2c2ccccc12`, the survival is -2% (active).

In the case of `CCOc1ccc(NC(=O)CN(c2ccc(Cl)cc2C)S(=O)(=O)c2ccccc2)cc1`, the survival was 77%.

Take `CCN(CC)c1cc(C)c2cc(NC(=O)/C=C/c3ccc(C)cc3)ccc2n1`: the survival was 68%.

On to `CCCCN(C)C(=O)C1CCC(Cn2c(=O)[nH]c3ccsc3c2=O)CC1` (centres undefined), for which the survival was -2% (active).

For `CC(C)c1ccc(OC(=O)c2cc(-c3ccc4c(c3)OCCO4)on2)cc1`, the survival is 46%.

Turning to `Cc1cccc(Cn2nc(C)n3c(cc4cc(C)ccc43)c2=O)c1`, the survival is 79%.

For `Cc1c(CC(=O)NCCc2ccccc2)c(=O)oc2c(C)c3occ(C(C)(C)C)c3cc12`, the survival was 84%.

Regarding `COc1ccc(-n2ccnc(NCc3ccc(Cl)cc3)c2=O)cc1`, the survival is 0% (active).

In the case of `CCOC(=O)c1ccc(CN(Cc2ccc(F)cc2)S(=O)(=O)c2ccc(F)cc2)cc1`, the survival was 68%.

Regarding `COc1ccccc1N1CCN(c2cc(C)nc3nc(-c4ccc(Cl)cc4)nn23)CC1`, the survival was 78%.

As to `CC(=O)Nc1ccc(N2CCN(Cc3ccccc3)CC2)cc1`, the survival was 106%.

As to `COCC(C)NC(=O)C1=CC(c2ccc3c(c2)OCO3)=NS(=O)(=O)N1C` (centres undefined), the survival was 103%.

Consider `CCC(CC)c1nn2c(=O)cc(COc3ccc(NC(=O)c4ccc(Cl)cc4)cc3)nc2s1`, for which the survival was 86%.

As to `COC(=O)c1ccc(Cl)cc1NC(=O)NCCc1c(C)nn(C)c1C`, the survival was 55%.

`Cc1ccc(C(=O)Nc2c(C)nc3ccccn3c2=O)cc1C`: the survival is 69%.

As for `COc1cccc(NC(=O)c2ccc(CN3CCN(c4ccccc4)CC3)cc2)c1`, the survival was 122%.

Regarding `Cc1ccc(C)c(OCCn2c(C3CC(=O)N(Cc4ccc(F)cc4)C3)nc3ccccc32)c1` (centres undefined), the survival is -16% (active).

As for `CCN(CC)CCNC(=O)c1[nH]c2ccccc2c1Sc1ccc(Cl)cc1`, the survival is 42%.

In the case of `O=C(NCCCN1CCN(c2ccccc2F)CC1)c1sc2ncccc2c1-n1cccc1`, the survival is 81%.

On to `O=C(NCCCN1CCN(c2ccccc2)CC1)c1cc2c(s1)-c1ccccc1OC2`, for which the survival is 69%.

As to `CC1CCc2c(sc3nnn(Cc4ccc(F)cc4)c(=O)c23)C1` (centres undefined), the survival is 1% (active).

For `CCOC(=O)c1c(C)[nH]c(C)c1S(=O)(=O)N1CCC(C(=O)NCc2cccc(C)c2)CC1`, the survival was 76%.

As to `CCC(=O)NCC1(c2ccccc2)CCCC1`, the survival is 102%.

Turning to `CC1(C)NC(=O)N(CC(O)CN2C(=O)NC(C)(C)C2=O)C1=O`, the survival is 117%.

For `CCCSc1nc(=O)c2c(n1C)NC(=O)CC2c1cccc(F)c1F` (centres undefined), the survival is 82%.

In the case of `COc1ccc(C(=O)Nc2c(C(=O)c3ccccc3)oc3ccccc23)cc1`, the survival is 75%.

With `COc1cc(NS(=O)(=O)c2ccc3[nH]c4c(c3c2)CCCC4)cc(OC)c1OC`, the survival is 129%.

Take `COc1ccc(/C=C/C(=O)Nc2ccc(Cl)c(Cl)c2)cc1`: the survival is 80%.

Regarding `COc1cc(NC(=O)C(CC(C)C)NS(=O)(=O)c2ccc3c(c2)oc(=O)n3C)c(C(=O)O)cc1OC` (centres undefined), the survival is 124%.

Consider `COc1ccc(-n2ccnc(NCc3cccs3)c2=O)cc1OC`, for which the survival was 80%.

Take `CCOc1ccc(-c2cnc(NCc3ccc(C(F)(F)F)cc3)n2C)cc1`: the survival is -12% (active).

In the case of `c1ccc(N2CCN(c3ncnc4c3nc3n4CCCCC3)CC2)cc1`, the survival is 72%.

Regarding `CCOC(=O)c1c(NC(=O)c2noc3c2CC(C(C)(C)C)CC3)sc2c1CCCC2` (centres undefined), the survival was 88%.

`CC(C)S(=O)(=O)c1oc(-c2ccc(F)cc2)nc1S(=O)(=O)c1ccccc1`: the survival was 23%.

With `COC(=O)C(CCSC)NC(=O)Cn1ncc2c([nH]c3ccccc32)c1=O` (centres undefined), the survival is 47%.

With `CCOC(=O)c1cc(-c2ccccc2)n(CC(=O)Nc2cc(Cl)c(OC)cc2OC)c1C`, the survival was 128%.

Regarding `CCSc1nsc(NC(=O)Nc2cccc(OC)c2)n1`, the survival is 95%.

On to `COC(=O)Cn1c(SCCOc2ccccc2Cl)nc2ccccc21`, for which the survival was 81%.

As to `Cc1ccc(NC(=O)CSc2nc3ccccc3n2CC(=O)N2CCC(C)CC2)cc1C`, the survival was -1% (active).

As to `CC(=O)N1CCc2c(sc3c2c(=O)n(-c2cc(Cl)ccc2C)c(=O)n3C)C1`, the survival is 119%.

For the molecule `O=S(=O)(c1cccc2nsnc12)N(CCOc1ccccc1)C1CCCCC1`, the survival is 99%.

For `CCOC(=O)Cn1c(=N)n(Cc2ccc(C(C)(C)C)cc2)c2ccccc21`, the survival is 95%.

`CSc1cccc(Nc2cc(C(=O)NCCCN(Cc3ccccc3)C(C)C)c3ccccc3n2)c1`: the survival was 75%.

For the molecule `C=Cc1ccc(CN2C(=O)N(c3cccc(Cl)c3)S(=O)(=O)c3ccccc32)cc1`, the survival was 57%.

In the case of `CCOC(=O)c1ccc(NC(=O)CN2c3ccccc3S(=O)(=O)c3ccccc32)cc1`, the survival is 121%.

For the molecule `Cc1ccc(C)c(N2CCN(C(c3ccc(F)cc3)c3nnc(-c4ccccc4)o3)CC2)c1` (centres undefined), the survival is 14% (active).

In the case of `CCc1ccc(N2CCn3c2nc2c3c(=O)n(CCCc3ccccc3)c(=O)n2C)cc1`, the survival is 88%.

On to `CCc1nn(CC(=O)NCC(C)c2ccccc2)c(=O)c2cc3c(OC)cccc3n12` (centres undefined), for which the survival was 89%.

Regarding `COc1cccc(C(=O)Nc2cccc(C(=O)OCc3cc(=O)n4c(C)csc4n3)c2)c1`, the survival is 133%.

In the case of `CCOc1ccc(NC(=O)Cn2c(=O)cc(C)c3c(C)nn(-c4ccc(CC)cc4)c32)cc1`, the survival was 127%.

On to `COC(=O)c1sccc1S(=O)(=O)N(CC(=O)NCc1ccccc1)c1ccc(C)c(C)c1`, for which the survival was 14% (active).

Turning to `CC(C)c1ccc(NS(=O)(=O)c2ccc3nc(-c4ccccc4)[nH]c3c2)cc1`, the survival is 63%.

Consider `COc1cccc(NC(=O)c2nnn(Cc3cccc(C(F)(F)F)c3)c2N)c1`, for which the survival is 87%.

`CCCCNc1cc(NC2CCCCC2)c2c3c(onc13)-c1ccccc1C2=O`: the survival is 117%.

With `Cc1oc2ncn(C)c(=O)c2c1C(=O)N1CCN(c2cccc(C(F)(F)F)c2)CC1`, the survival was 82%.

On to `O=C(Oc1cccc2cccnc12)c1ccccc1`, for which the survival is 1% (active).

Regarding `CC1CCN(S(=O)(=O)c2ccc3c(c2)N(CC(=O)N2CCN(c4ccccc4)CC2)C(=O)CO3)CC1`, the survival is 87%.

On to `CCOC(=O)c1cnc2ccc(OC)cc2c1NCCc1ccccc1`, for which the survival is 0% (active).

Turning to `CCc1ccc2ncc3c(-c4ccc(C)cc4)nn(CC(=O)Nc4ccc(C)cc4)c3c2c1`, the survival is 47%.

With `CCC(Sc1ncnc2sc3c(c12)CCCC3)C(=O)OC(C)C` (centres undefined), the survival is -2% (active).

With `CC(Oc1ccccc1)C(=O)Nc1ccc(C(=O)OCc2cc(=O)n3ccsc3n2)cc1` (centres undefined), the survival was 72%.

For `Cc1ccc(S(=O)(=O)CC(=O)N2CCN(c3nc4c(F)cccc4s3)CC2)cc1`, the survival is -6% (active).

Take `CCOC(=O)c1ccc(NC(=O)c2c(NCc3cc(OC)c(OC)cc3OC)sc3c2CCCC3)cc1`: the survival was 85%.

For `Cc1ccc(C(=O)c2oc3ccccc3c2NC(=O)c2nc(S(C)(=O)=O)ncc2Cl)cc1F`, the survival is 83%.

`O=C(CC12CC3CC(CC(C3)C1)C2)N1CCCOC1`: the survival was 114%.

For the molecule `Cc1ccc(C(=O)N2CCN(c3ccccc3)CC2)cc1`, the survival is 112%.

As for `COc1ccc(OC)c(NC(=O)Cc2c(C(=O)O)n(C)c3ccc(C)cc23)c1`, the survival was 88%.

Turning to `NCCC(=O)N1c2ccccc2Sc2ccc(Cl)cc21`, the survival is 104%.

For the molecule `Cc1ccccc1Nc1c(-c2ccncc2)nc2ccc(Cl)cn12`, the survival is 128%.

`CCOC(=O)C(CC)n1nc(C)n2c(cc3occc32)c1=O` (centres undefined): the survival is 120%.

`CCc1ccc(CNC(=O)C2COc3ccccc3C2)cc1` (centres undefined): the survival was 88%.

Regarding `Cc1ccc(Cn2cc(C(=O)c3ccc(C)cc3)c(=O)c3ccc(C)nc32)cc1`, the survival is 20% (active).
